D1 antagonist = Antagonist of Human D 1 Dopamine Receptor: qHTS | activity change, negative = inhibition, % at 10 µM | HEK293 TREx D1 cells, calcium flux, dopamine EC80; hits give low values | actives 3.2% (n = 360,000) | D(1A) dopamine receptor (Homo sapiens), P21728 | AID 504652, 2011; in the data active = activity change below about -30%; note: % is set by controls: 0 for no effect and ±100 for the full control effect
Target sequence (P21728 whole entry, looked up): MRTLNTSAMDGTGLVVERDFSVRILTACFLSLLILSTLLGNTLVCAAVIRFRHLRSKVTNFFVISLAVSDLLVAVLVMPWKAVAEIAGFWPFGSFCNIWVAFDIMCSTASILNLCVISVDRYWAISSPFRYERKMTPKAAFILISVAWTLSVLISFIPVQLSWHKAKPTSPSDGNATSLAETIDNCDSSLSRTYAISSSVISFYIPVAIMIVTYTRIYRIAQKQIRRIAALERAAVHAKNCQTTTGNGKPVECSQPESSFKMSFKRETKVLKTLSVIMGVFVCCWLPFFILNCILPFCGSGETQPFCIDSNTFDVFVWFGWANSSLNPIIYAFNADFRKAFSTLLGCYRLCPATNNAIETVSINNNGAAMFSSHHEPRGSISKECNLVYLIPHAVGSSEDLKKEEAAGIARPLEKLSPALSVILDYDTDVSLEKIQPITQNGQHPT
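After overnight tetracycline induction at 30 C, force-coupled D1 HEK293 cells took up a no-wash calcium dye at room temperature. Compounds were added and monitored 180 s, and the response to EC80 dopamine was then recorded.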
TRHR enhancer = qHTS for Small Molecule Agonists and Allosteric Enhancers of Human TRH Receptor: Primary Screen for Enhancers | Thyrotropin-releasing hormone receptor (Homo sapiens), P34981 | actives 0.66% (n = 360,000) | enhancement, % at 2 µM | TRHR cells, fluo-8 calcium fluorescence, EC20 TRH enhancement | AID 493056, 2011; in the data active = enhancement above about 30%; note: 0% is about no effect
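Enhancer read-out: after compound pinning and an initial kinetic agonist-mode read, an EC20 of TRH (10 nM final) was injected and fluo-8 calcium signal (Ex 480/Em 530) followed at 1 s/cycle for 100 cycles in TRHR-expressing cells.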
TRHR agonist = qHTS for Small Molecule Agonists and Allosteric Enhancers of Human TRH Receptor: Primary Screen for Agonists; Thyrotropin-releasing hormone receptor (Homo sapiens), P34981; TRHR cells, calcium flux fluo-8, FDSS agonist mode; activation, % at 2 µM; actives 0.18% (n = 360,000); note: 0% is about no effect
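TRHR-expressing cells, plated overnight in medium with 10% serum, were loaded with fluo-8 calcium dye at room temperature. After a 10 s baseline, library compound was pin-added and calcium release was recorded kinetically (ex 480/em 530) as agonist response.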
D1 PAM = Potentiators of Human D1 Dopamine Receptor: qHTS; D(1A) dopamine receptor (Homo sapiens), P21728; HEK293 TREx D1 cells, calcium flux, dopamine EC20 potentiation; potentiation, % at 10 µM; actives 0.036% (n = 360,000); in the data active = potentiation above about 30%; note: 0% is about no effect
Epigenetic reg = Quantitative High-Throughput Screen for Regulators of Epigenetic Control; actives 0.2% (n = 280,000); Potency, µM (series often up to 53.9 µM), without a hit: top-dose GFP activation, actives largely listed as activators; murine LDR cells, GFP reporter derepression, 30 h; AID 1865, 2009; active = well fitted activation curve with a large enough effect; note: potency is the fitted concentration of half-maximal effect; % of control where 0% means no effect; nearly all actives have a fitted effect of over 60% in size
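Murine LDR cells carrying a silenced, genomically integrated CMV-driven GFP reporter were exposed to compound for 30 hours at 37 C. After PBS washes, GFP-positive cells (20–120 um objects) were counted by laser-scanning microplate cytometry.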
D1 ag = Allosteric Agonists of the Human D1 Dopamine Receptor: qHTS | activation, % at 2 µM | actives 1% (n = 360,000) | D(1A) dopamine receptor (Homo sapiens), P21728 | HEK293 T-REx D1 cells, calcium flux, agonist mode; note: 0% is about no effect
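Agonism was scored from calcium flux recorded over 180 s (1 read/s) after pintool compound addition, following a 10-cycle baseline. Cells were inducible force-coupled HEK293 TREx D1, plated overnight at 30 C and loaded with no-wash calcium dye.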
The depositor's hits bear a star; ? = inconclusive; . = no result shown; ! = a repeat was not active; [ ] = dose if it differs, or a comment. A selection: hits, their analogues and other compounds. The true share with any hit is near 4.6%. Cut-off read from the data, not from the text of the source, unless noted: active = activation above about 30%; inactive = the rest.

SMILES	D1 antagonist	TRHR enhancer	TRHR agonist	D1 PAM	Epigenetic reg	D1 ag
Cc1nc(-c2cccc(NC(=O)COc3ccc(Cl)cc3)c2)cs1	-44*	-3	0	-17	.	14
Nc1ncc(Br)cc1S(=O)(=O)Nc1cc(C(F)(F)F)cc(C(F)(F)F)c1	-34*	-7	4	-6	.	19
CNC(=O)C1CCN(Cc2cc3ccccc3n2Cc2ccccc2C)CC1	25	0	0	-2	0%	6
CCOc1ccc2nc(NC(=O)C(CC)Sc3nc(C)cc(=O)[nH]3)sc2c1 (centres undefined)	-42*	0	-1	-4	0%	0
CCOC(=O)C(C)Oc1ccc2c(CC)cc(=O)oc2c1C (centres undefined)	6	-4	-1	-3	1%	1
O=[S+]([O-])(c1ccc2ncsc2c1)N1CCN([S+](=O)([O-])c2c(F)cccc2F)CC1	-28	-1	1	2	.	-1
O=C(COC(=O)C1(c2ccccc2F)CCCC1)Nc1ncc(C(F)(F)F)cc1Cl	-36*	5	2	-5	5%	12
C/C(=N\NC(=O)c1cccc(N/N=C(\C)c2ccccc2)c1)c1ccccc1	-12	-10	2	-14	-1%	-1
CCn1cc(C(=O)NCc2ccccc2)c(=O)c2cc(S(=O)(=O)N3CCCCCC3)ccc21	1	-2	-1	4	-2%	2
Cc1nc2cccnc2n1C1CCN(S(=O)(=O)c2ccc(C(C)C)cc2)CC1	0	1	-1	0	0%	39*
Cc1ccccc1OCC(=O)OCC(=O)NC1CC1	-26	0	0	.	.	2
Cc1cccc(Cn2c(CN3CCC(C(=O)NCCc4ccccc4)CC3)cc3ccccc32)c1	-1	7	1	-2	-1%	8
COc1ccc(C(=O)N/N=C(\C)c2cccc(NC(=O)c3ccc(F)cc3)c2)c(OC)c1	-37*	-1	0	-5	.	5
Cn1c(=O)c2c(-c3ccccc3)n3c(c2n(C)c1=O)C(c1cccc([N+](=O)[O-])c1)Nc1ccccc1-3 (centres undefined)	-9	-2	1	-3	-5%	3
CCOc1ccc(C(=O)c2cn(CC(=O)Nc3ccc(F)c(F)c3)c3cc4c(cc3c2=O)OCCO4)cc1	12	-4	2	0	-4%	1
COc1ccc([C@H]2CC(=O)C=C(c3ccc(O)cc3)C2)cc1OC	-86*	6	1	-6	.	5
CCn1c(Cc2cccs2)nnc1SCC(=O)NC1CC1	10	12	1	1	.	0
Cc1cccc(OCc2nnc(SCC(=O)Nc3cccc(C(=O)N4CCOCC4)c3)n2C)c1C	-42*	4	0	-2	6%	2
COc1ccc(CNC(=O)COC(=O)Cc2ccc(Cl)cc2Cl)cc1	-47*	3	-2	-4	1%	17
CCOc1ccc(/C=C/c2nc(C#N)c(Nc3ccc(OC)cc3)o2)cc1	5	0	0	0	?	3
COc1ccc(-n2cc(CNCCCN3CCCC3=O)c(-c3ccccc3Cl)n2)cc1	11	4	1	-4	-2%	3
Fc1ccc(Nc2c(-c3ccco3)nc3ccccn23)cc1	-3	31*!	0	1	1%	-1
CCNC(=S)NNC(=O)c1cc(-c2ccc(OCC)cc2)nc2ccccc12	-33*	-4	-1	-6	4%	8
Cc1cccc(N2CCN(C(=O)CN3CCSc4ccccc43)CC2C)c1 (centres undefined)	-17	-11	0	-2	0%	5
COc1ccccc1CN1C[C@@H]2C[C@@H](c3[nH]c4c(C)cccc4c3C)N3CCC[C@@]23C1=O	70	-4	0	32*	-2%	44*
Cn1c(=O)c2c(nc(N3CCOCC3)n2CCc2ccccc2)n(C)c1=O	1	-1	0	-4	1%	2
COc1ccc(-c2nc(SCC(=O)Nc3ccc4c(c3)OCCO4)c(-c3ccc(C)cc3)[nH]2)cc1OC	-6	-2	-1	-5	0%	5
